“And” between values parts separate entries of the source, which are not always exact repeats. Identical values can stand only once. Screen size: about 5,600 compounds; about 150 (2.7%) showed an effect of 50% or more. This is one part of a sample in which strong results are shown more often than they occur.
Target: T1, Protein deacetylase HDAC6 (Homo sapiens) (UniProt Q9UBN7)
T1 sequence (whole entry): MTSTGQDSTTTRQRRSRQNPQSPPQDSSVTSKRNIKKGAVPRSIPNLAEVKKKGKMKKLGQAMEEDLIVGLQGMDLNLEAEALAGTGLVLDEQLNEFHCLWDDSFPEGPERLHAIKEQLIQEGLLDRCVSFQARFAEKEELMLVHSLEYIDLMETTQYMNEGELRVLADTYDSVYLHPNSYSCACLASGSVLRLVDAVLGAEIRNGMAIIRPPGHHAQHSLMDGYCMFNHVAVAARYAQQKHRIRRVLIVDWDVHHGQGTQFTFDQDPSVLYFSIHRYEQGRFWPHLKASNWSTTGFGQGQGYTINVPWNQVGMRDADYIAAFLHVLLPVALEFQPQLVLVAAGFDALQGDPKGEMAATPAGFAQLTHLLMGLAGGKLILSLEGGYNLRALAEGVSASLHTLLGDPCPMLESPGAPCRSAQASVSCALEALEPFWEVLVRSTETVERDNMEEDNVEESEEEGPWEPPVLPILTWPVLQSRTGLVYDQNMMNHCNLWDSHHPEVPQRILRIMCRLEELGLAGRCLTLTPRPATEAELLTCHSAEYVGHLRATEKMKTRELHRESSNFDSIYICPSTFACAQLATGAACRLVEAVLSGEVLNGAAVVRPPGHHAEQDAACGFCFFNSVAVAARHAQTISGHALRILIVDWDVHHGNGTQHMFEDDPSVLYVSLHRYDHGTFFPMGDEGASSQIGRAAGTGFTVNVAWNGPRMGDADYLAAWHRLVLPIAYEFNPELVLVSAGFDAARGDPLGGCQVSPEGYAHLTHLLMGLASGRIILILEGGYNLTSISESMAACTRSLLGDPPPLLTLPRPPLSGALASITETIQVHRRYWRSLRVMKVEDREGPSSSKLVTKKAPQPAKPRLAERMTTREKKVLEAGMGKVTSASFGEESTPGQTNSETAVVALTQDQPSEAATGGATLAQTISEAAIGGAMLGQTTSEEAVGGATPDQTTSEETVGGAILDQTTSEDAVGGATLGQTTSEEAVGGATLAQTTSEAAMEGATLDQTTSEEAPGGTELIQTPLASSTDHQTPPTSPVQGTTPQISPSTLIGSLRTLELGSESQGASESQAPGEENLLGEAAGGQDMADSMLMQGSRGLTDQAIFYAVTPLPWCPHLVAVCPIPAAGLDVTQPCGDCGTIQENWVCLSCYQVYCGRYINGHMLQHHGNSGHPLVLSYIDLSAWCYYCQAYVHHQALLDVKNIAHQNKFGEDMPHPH
Settings: at 10 µM

SMILES	inhibition
O=C(O)Cc1nn(Cc2nc3cc(C(F)(F)F)ccc3s2)c(=O)c2ccccc12	-1.1%
O=c1c(-c2ccc(O)cc2)coc2cc(O)cc(O)c12	57.9%
Cn1cc(/C=C2/C(=O)Nc3cccnc32)c2ccccc21	66.2%
Nc1ccc(C(=O)O)c(O)c1	-3.77%
FC(F)(F)c1cc(NC(=S)Nc2ccc(Br)cc2-c2nnn[nH]2)cc(C(F)(F)F)c1	67.5%
Cc1ccc2c(N3CCN(CCc4cccc(N5CCNC5=O)c4)CC3)cccc2n1	-3.2%
Cc1cc(NC(=O)NCCN2CCC(O)(Cc3ccccc3)CC2)c2ccccc2n1	-3.32%
CCN(c1ccccc1)c1cc(NC)[n+](C)c(C)n1	-1.77%
COC(=O)c1ccccc1NC(=O)c1ccc(F)cc1	0.65%
Nc1c2ccccc2nc2ccccc12	4.21%
O=C(O)/C=C/c1ccc(O)c(O)c1	-0.33%
O=C(Nc1ccc(C(O)(C(F)(F)F)C(F)(F)F)cc1)c1ccc(C(F)(F)F)cc1	0.41%
Cc1ccc(-c2cn3c4c(sc3n2)CCCC4)cc1	95.1%
Cc1c(-c2ccc(-c3ccccc3F)cc2)nc2ccc(F)cc2c1C(=O)O	-2.53%
N#Cc1cccc(-c2c[nH]c3ncnc(N4CCOCC4)c23)c1	-3.83%
O=C(O)[C@H](Cc1c[nH]c2ccccc12)N1C(=O)c2ccccc2C1=O	3.67%

SMILES	inhibition
C1Cc2[nH]nc(-c3nn[nH]n3)c2C1	-4.01%
CC(C)(C)c1ccc(S(=O)(=O)Nc2ccc(Cl)cc2C(=O)c2cc[n+]([O-])cc2)cc1	-2.23%
O=C(N/N=C/c1ccc(O)c(O)c1)c1cc2ccccc2cc1O	32.8%
O=C(O)/C=C/c1ccc(O)cc1	-0.48%
COc1ccc(O)cc1	1.74%
O=C(CCCCCCC(=O)Nc1cccnc1)NO	98.1%
O=C(O)c1ccc(NC(=O)[C@H](Cc2ccc(O)cc2)NC(=O)c2ccccc2)cc1	3.32%
COc1ccc(S(=O)(=O)Nc2cc(Cl)cc(Cl)c2OC)cc1N1CCNCC1	-0.38%
O=Cc1ccc(CO)o1	-2.99%
CC(C)NCC(O)COc1ccc(CC(N)=O)cc1 (configuration not stated)	8.69% and 11.7%
CCN(CC)c1ccc(/C=N/NC(=O)c2ccc(O)cc2)cc1	49.5%
CN(C)Cc1c(C(=O)NCCOc2ccc(C(=O)NO)cc2)oc2ccccc12	97.9%
CS(=O)(=O)Nc1ccc2oc3c(OC(F)F)ccc(C(=O)Nc4c(Cl)cncc4Cl)c3c2c1	-3.43%
Nc1nc(N)c2nc(-c3cccc(O)c3)cnc2n1	66.2%
C[C@H](NC(=O)Cc1cc(F)cc(F)c1)C(=O)N[C@H](C(=O)OC(C)(C)C)c1ccccc1	-6.8%
CC(C)(Sc1ccncc1-c1ccc(C#N)c2ccccc12)C(=O)O	2.75%
